Our source for the binding signal values is PMC11574364.

Common to all, as to test: protein domain microarray probed with biotinylated miRNA; Domain array: 20 mM Tris-HCl pH 7.4, 200 mM KCl, 0.2 mM EDTA, 0.05% NP40, 2 ug/ul heparin, overnight 4 C. ORF array: PBS pH 7.0 with RNase inhibitor, 100 ng RNA; high values mean tight binding
What all share (conditions): ssRNA

One experiment deals with T1, PPRC1 (Homo sapiens, UniProt Q5VV67).
T1 sequence: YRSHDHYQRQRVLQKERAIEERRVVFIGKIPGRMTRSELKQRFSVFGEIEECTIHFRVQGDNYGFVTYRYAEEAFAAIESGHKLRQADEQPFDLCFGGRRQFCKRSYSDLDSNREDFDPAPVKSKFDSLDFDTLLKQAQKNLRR

The target in another experiment is T2, RBM26(1) (Homo sapiens, UniProt Q5T8P6).
T2 sequence: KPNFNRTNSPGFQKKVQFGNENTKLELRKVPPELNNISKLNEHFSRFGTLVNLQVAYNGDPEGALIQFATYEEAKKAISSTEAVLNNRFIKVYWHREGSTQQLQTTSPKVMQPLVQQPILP

In a further experiment the target is T3, ZNF638 (Homo sapiens, UniProt Q14966).
T3 sequence: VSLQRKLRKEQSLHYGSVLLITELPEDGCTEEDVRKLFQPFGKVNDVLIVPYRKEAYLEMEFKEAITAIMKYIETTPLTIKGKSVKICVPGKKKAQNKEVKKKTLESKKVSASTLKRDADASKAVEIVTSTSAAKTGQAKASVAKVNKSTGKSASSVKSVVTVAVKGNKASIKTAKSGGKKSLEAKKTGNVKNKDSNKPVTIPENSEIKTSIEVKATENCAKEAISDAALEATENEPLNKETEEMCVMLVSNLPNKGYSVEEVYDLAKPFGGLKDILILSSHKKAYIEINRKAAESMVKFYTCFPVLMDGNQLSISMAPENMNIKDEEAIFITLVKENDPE

A further experiment deals with PKR(1-2) (Homo sapiens, UniProt P19525).
Sequence of PKR(1-2) (P19525 1-186): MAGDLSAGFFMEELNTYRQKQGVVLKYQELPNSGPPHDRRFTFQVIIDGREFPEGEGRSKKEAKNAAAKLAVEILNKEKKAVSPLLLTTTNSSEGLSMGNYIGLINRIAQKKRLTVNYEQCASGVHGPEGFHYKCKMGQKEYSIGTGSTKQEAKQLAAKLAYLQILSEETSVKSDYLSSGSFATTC
Another experiment concerns the target T4, TIA1 (Homo sapiens, UniProt P31483).
T4 sequence: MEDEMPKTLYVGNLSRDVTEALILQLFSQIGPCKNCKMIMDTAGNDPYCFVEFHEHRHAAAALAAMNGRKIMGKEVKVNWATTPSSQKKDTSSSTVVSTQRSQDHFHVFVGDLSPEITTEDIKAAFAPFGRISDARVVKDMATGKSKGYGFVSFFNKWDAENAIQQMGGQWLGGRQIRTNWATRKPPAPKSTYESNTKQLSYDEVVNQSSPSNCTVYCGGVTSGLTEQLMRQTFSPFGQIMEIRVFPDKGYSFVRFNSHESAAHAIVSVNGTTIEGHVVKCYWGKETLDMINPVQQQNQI

The target of another experiment is T5, ADAR(3) (Homo sapiens, UniProt P55265).
T5 sequence: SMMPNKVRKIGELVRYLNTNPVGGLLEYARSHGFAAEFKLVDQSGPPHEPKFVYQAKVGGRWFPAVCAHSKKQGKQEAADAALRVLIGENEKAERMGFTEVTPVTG

The target in a further experiment is DDX9(1)/DHX9 (Homo sapiens, UniProt Q08211).
Sequence of DDX9(1)/DHX9 (Q08211 1-89): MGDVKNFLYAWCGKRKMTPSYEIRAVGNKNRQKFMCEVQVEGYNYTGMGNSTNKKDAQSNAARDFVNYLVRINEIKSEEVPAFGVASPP
Another experiment has as its target T6, SETD1B (Homo sapiens, UniProt Q9UPS6).
T6 sequence: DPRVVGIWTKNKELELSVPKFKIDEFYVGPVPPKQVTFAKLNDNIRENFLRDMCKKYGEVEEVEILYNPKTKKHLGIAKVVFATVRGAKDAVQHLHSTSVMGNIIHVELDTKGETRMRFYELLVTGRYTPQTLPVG

In a further experiment the target is T7, ADAR(2) (Homo sapiens, UniProt P55265).
T7 sequence: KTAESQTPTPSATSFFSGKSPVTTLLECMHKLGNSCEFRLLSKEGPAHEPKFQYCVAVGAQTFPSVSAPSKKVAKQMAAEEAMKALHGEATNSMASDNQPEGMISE

Another experiment deals with T8, RBM33 (Homo sapiens, UniProt Q96EV2).
T8 sequence: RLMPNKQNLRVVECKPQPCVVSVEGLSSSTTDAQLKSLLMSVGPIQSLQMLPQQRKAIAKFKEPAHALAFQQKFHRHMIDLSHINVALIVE

As for AGAGGUAGUAGGUUGCAUAGUU, the binding signal with PPRC1 was 97 ± 3.22 fluorescence intensity; in the experiment with RBM26(1) it was 1530 ± 59.8 fluorescence intensity; with ZNF638, 29.21 ± 0.262 fluorescence intensity; with PKR(1-2), 24.8 ± 1.68 fluorescence intensity; in the experiment with TIA1, 1240 ± 50.7 fluorescence intensity; with ADAR(3), 24.2 ± 0.771 fluorescence intensity. For the same sequence, the binding signal is 29.6 ± 4.33 fluorescence intensity with DDX9(1)/DHX9, 20.2 ± 1.15 fluorescence intensity in the experiment with SETD1B, 23.9 ± 0.346 fluorescence intensity with ADAR(2) and 28.3 ± 2.28 fluorescence intensity with RBM33.

Regarding UGAGGUAGUAGGUUGUGUGGUU, the binding signal is 155 ± 53.3 fluorescence intensity with PPRC1; 1560 ± 215 fluorescence intensity with RBM26(1); 57.9 ± 2.93 fluorescence intensity with ZNF638; 53.5 ± 3.56 fluorescence intensity in the experiment with PKR(1-2); 871 ± 40.8 fluorescence intensity with TIA1; 31.8 ± 4.56 fluorescence intensity with ADAR(3). Further, the binding signal with DDX9(1)/DHX9 is 68.5 ± 11.3 fluorescence intensity; with SETD1B, 24.2 ± 1.14 fluorescence intensity; with ADAR(2) it was 22.6 ± 1.85 fluorescence intensity; with RBM33, 32.8 ± 1.94 fluorescence intensity.

Regarding UGAGGUAGUAGGUUGUAUAGUU, the binding signal came to 24.9 ± 1.13 fluorescence intensity with PPRC1; 395 ± 44.7 fluorescence intensity in the experiment with RBM26(1); 584.8 ± 5.47 fluorescence intensity in the experiment with TIA1; 21.4 ± 1.84 fluorescence intensity in the experiment with SETD1B; 21.92 ± 0.0141 fluorescence intensity with ADAR(2); 24.2 ± 0.735 fluorescence intensity in the experiment with RBM33.

For the sequence CAGUGCAAUGAUGAAAGGGCAU, the binding signal was 43 ± 4.72 fluorescence intensity with PPRC1; 478 ± 6.75 fluorescence intensity with RBM26(1); 33.6 ± 1.92 fluorescence intensity in the experiment with ZNF638; 537.8 ± 3.27 fluorescence intensity with TIA1; 22 ± 1.29 fluorescence intensity with ADAR(2); 26.1 ± 1.95 fluorescence intensity in the experiment with RBM33.

For the sequence UAGCUUAUCAGACUGAUGUUGA, the binding signal in the experiment with RBM26(1) stood at 31 ± 1.68 fluorescence intensity; with TIA1 it was 631 ± 33.9 fluorescence intensity; with ADAR(2), 23.2 ± 3.02 fluorescence intensity.

For the sequence UGAGGUAGUAGGUUGUAUGGUU, the binding signal with PPRC1 was determined as 134 ± 3.36 fluorescence intensity; with RBM26(1), 1460 ± 57.5 fluorescence intensity; with ZNF638, 38.3 ± 1.35 fluorescence intensity; in the experiment with PKR(1-2), 28.7 ± 2.65 fluorescence intensity; with TIA1, 1030 ± 40.8 fluorescence intensity; in the experiment with ADAR(3), 30.3 ± 3.34 fluorescence intensity. Moreover, the binding signal with DDX9(1)/DHX9 was 49.7 ± 9.25 fluorescence intensity; with SETD1B, 22.4 ± 0.396 fluorescence intensity; with ADAR(2), 22.7 ± 0.559 fluorescence intensity; in the experiment with RBM33 it was 40.1 ± 0.601 fluorescence intensity.
